SW480 rereplic – DNA re-replication induction in SW480 cells; SW480 DNA re-replication, Hoechst DNA content imaging, 48 h; Potency, µM (doses to about 46.1 µM), for inactives: at the top dose re-replication activation, actives largely listed as activators; hit rate 1.8% among 340,000; also: % of control where 0% means no effect; nearly all actives have a fitted effect of over 55% in size
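SW480 cells exposed to compounds for 48 hr at 37 C, 5% CO2, then Hoechst-stained 40 min. Nuclear DNA content imaged by fluorescence scanning (405 nm excitation, 500-530 nm emission); re-replication scored as increased high-intensity nuclei.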
RGS4 inhibitor – inhibitors of human regulator of G protein signaling 4; P49798; Transcreener GDP fluorescence polarization, RGS4-accelerated GTP hydrolysis; Potency, µM (top dose mostly 114 µM), without a hit: at the top dose activity change, negative = inhibition, hits mostly inhibitors; hit rate 0.039% among 390,000; AID 504845; also: % is scaled to controls: 0 for no effect and ±100 for the full control effect; nearly all actives have a fitted effect of over 75% in size
Target sequence (P49798 whole entry, looked up): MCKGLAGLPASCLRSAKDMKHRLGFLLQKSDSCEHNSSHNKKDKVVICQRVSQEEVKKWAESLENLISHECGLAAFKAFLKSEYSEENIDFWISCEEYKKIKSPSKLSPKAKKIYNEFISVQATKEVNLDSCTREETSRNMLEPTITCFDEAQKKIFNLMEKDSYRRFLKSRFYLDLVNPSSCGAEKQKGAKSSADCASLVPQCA
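MLSMR compounds (23 nl, pin-transferred) preincubated 10 min at room temperature with a 500nM (2x) first reagent, then RGS4 at 900nM (2x) plus Transcreener GDP mix added; fluorescence polarization (620/688 nm) read before and after 90 min at 30 °C.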
KB-3-1 tox – kills parental KB-3-1 adenocarcinoma cells | AID 1347075 | hit rate 1.4% among 400,000 | Potency, µM (titrated, usually from 46.1 µM), most hits filed as cytotoxic | KB-3-1 viability, CellTiter-Glo ATP luminescence, 72 h; also: % is scaled to controls: 0 for no effect and ±100 for the full control effect; nearly all actives have a fitted effect of over 60% in size
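KB-3-1 parental drug-naive adenocarcinoma cells in DMEM/10% FBS, incubated 72 h at 37 C with pin-transferred compounds across a concentration series. Viability by CellTiter-Glo luminescence; concentration-response curves fitted after normalization.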
MCF10A rerep – DNA re-replication induction in MCF 10a cells; MCF 10A DNA re-replication, Hoechst nuclear intensity, 48 h; Potency, µM (series often up to 46.1 µM), for the others: at the top dose activity, positive = re-replication, most hits filed as activators; hit rate 2.9% among 350,000; also: % of control where 0% means no effect; nearly all actives have a fitted effect of over 50% in size
TSG101-PTAP inh – blocks PTAP/TSG101 interaction to inhibit HIV-1 budding; Fluorescence polarization, FITC-PTAP peptide / Tsg101 binding; Potency, µM (series often up to 115 µM), for inactives: top-dose activity change, negative = inhibition, hits mostly inhibitors; 340,000 tested, under 10 active; AID 493005; active = well fitted inhibition curve with a large enough effect in the main read-out, with a control signal flat, not every such curve was filed as active; inconclusive = small, poorly fitted or top-dose-only effect, or effect the other way, or a change in a side signal; inactive = no such curve, though single readings can be large or run the other way; also: % of control where 0% means no effect
Target sequence (Q99816 whole entry, looked up): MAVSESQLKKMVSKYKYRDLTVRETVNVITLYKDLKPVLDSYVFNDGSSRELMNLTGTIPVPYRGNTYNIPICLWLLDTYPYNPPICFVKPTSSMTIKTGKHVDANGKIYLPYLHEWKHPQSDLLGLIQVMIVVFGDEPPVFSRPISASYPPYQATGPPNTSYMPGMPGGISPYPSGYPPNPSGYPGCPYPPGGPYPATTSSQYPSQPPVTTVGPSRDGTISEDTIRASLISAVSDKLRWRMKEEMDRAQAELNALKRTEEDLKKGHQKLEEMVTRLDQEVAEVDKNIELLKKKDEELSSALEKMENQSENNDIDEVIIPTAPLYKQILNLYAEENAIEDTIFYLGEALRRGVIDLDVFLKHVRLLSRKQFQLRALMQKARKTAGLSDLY
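Tsg101 binding domain (10 uM final) was mixed with compound and a FITC-labeled PTAP peptide (50 nM final) in HEPES pH 7.5 buffer with NaCl, Tween 20, EDTA and TCEP; fluorescence polarization was read after 20 min at r.t.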
KB-V1 cytotox – kills drug-selected multidrug resistant KB-V1 cells; KB-V1 MDR cells viability, CellTiter-Glo, 72 h; Potency, µM (titrated, usually from 46.1 µM), most hits filed as cytotoxic; hit rate 3.4% among 400,000; AID 1347076; also: % is scaled to controls: 0 for no effect and ±100 for the full control effect; nearly all actives have a fitted effect of over 60% in size
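qHTS viability screen in drug-selected KB-V1 MDR cells: 72 h compound treatment at 37 degrees C, ATP luminescence end point.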
* marks the source's active call; other numbers are inactive results; i = inactive; ? = inconclusive; . = no result given; [ ] = dose if it differs, or a comment. Most compounds without a hit are left out; they make up all but 6.6% or so of the library. Unless noted, calls follow the shape of the dose curve; as a rule, active = well fitted curve in the direction sought with a large enough effect; inconclusive = small, poorly fitted or top-dose-only effect, or another doubt; inactive = no such curve, though single readings can be large; an effect the other way counts as inactive or inconclusive. Potency is read from the fitted curve at half-maximal effect.

SMILES	SW480 rereplic	RGS4 inhibitor	KB-3-1 tox	MCF10A rerep	TSG101-PTAP inh	KB-V1 cytotox
CN(N=O)c1ccc2c(c1)Cc1ccccc1-2	.	.	i	.	.	i
O=C(Cc1ccc(OCc2ccccc2)cc1)NO	.	.	i	.	.	i
O=C(NCc1cccnc1)C1CC(c2cccc(Br)c2)=NO1 (configuration not stated)	?	12%	?	5.8µM*	-5%	i
COc1cccc(C(=O)N2CCCCC2CCN2CCCCC2)c1 (configuration not stated)	.	-6%	.	.	.	.
COc1ccc(-c2cc(C(=O)N(C)CC(=O)Nc3ccccc3C(F)(F)F)c3ccccc3n2)cc1OC	3%	-23%	i	?	-1%	i
CN(C)c1ccc(/C=C/c2ccc3cc(N)ccc3n2)cc1	.	.	i	.	.	i
CCNC(=O)c1cnc2sc(N3CCCCCC3)nn2c1=O	.	-15%	.	.	.	.
O=C(Nc1ccc(-n2cccn2)cc1)C1CCCCN1Cc1cccc2c1OCO2 (configuration not stated)	?	-1%	4.1µM*	3.7µM*	-3%	?
O=C(Nc1ccc(-c2nc3ccccc3o2)cc1)C1CCCO1 (configuration not stated)	1%	-17%	?	25%	-8%	10µM*
COc1ccc(C(=O)Cn2c(NCCO)nc3ccccc32)cc1	5%	5%	i	-3%	-10%	i
O=C(N/C(=C/c1ccc(Cl)cc1)c1nc2ccccc2[nH]1)c1ccco1	-2%	-20%	i	?	1%	12µM*
C/C(=N\NC(=O)C(c1ccccc1)c1ccccc1)c1ccccn1	-37%	-3%	13µM*	?	-2%	i
CC(=O)N1N=C(c2cccc(NS(=O)(=O)c3ccc(C)cc3)c2)CC1c1ccco1 (configuration not stated)	16µM*	-10%	?	?	-2%	i
O=C(O)c1cc(/C=C/c2ccc(N3CCOCC3)cc2)nc2ccccc12	1%	6%	i	7%	-5%	10µM*
Cc1ccc(S(=O)(=O)c2c(CO)c(-c3ccccc3)nn2C)cc1	?	1%	?	-1%	0%	15µM*
O=C1c2cccc3cccc(c23)C(=O)N1CC1CCN(S(=O)(=O)c2ccc(F)cc2)CC1	14%	-27%	i	22%	-1%	9.2µM*
COc1cc2c(cc1NC(=O)c1cccc(Br)c1)CCCC2	10%	-12%	i	14%	-2%	i
Cc1nn(CCc2nn[nH]n2)c2nc(-c3ccc(C4CCCCC4)cc3)cc(C(F)(F)F)c12	-3%	-7%	i	12µM*	-5%	i
COc1cccc(N2CCN(C(=O)CN3C(=O)COc4ccc(S(=O)(=O)N5CCC(C)CC5)cc43)CC2)c1	.	20%	i	.	.	?
CCc1noc(C)c1C(=O)Nc1cc(S(=O)(=O)N2CCCCC2)ccc1N(C)C	-5%	12%	i	-1%	1%	?
CCOCCCNC(=S)N1CCCN(c2nc3cc(C)c(C)cc3cc2C#N)CC1	?	-11%	i	?	-3%	i
Cn1c(=O)c2c(nc(CN3CCc4ccccc4C3)n2Cc2ccc(F)cc2)n(C)c1=O	?	-38%	i	11%	2%	9.2µM*
Cc1ccccc1NC(=O)c1sc2nc3c(c(-c4ccco4)c2c1N)CCC3	9.2µM*	-13%[11.4 µM]	i	?	-5%	i
COc1ccc(/C=C/C(=O)OCC(=O)NCc2ccccc2)cc1OC	16%	10%	?	23µM*	-3%	i
CCOc1ccc(-n2c(-c3ccc(Cl)cc3)c[n+]3c2SCC3)cc1	1%	-12%	16µM*	?	-2%	i
SMILES	SW480 rereplic	RGS4 inhibitor	KB-3-1 tox	MCF10A rerep	TSG101-PTAP inh	KB-V1 cytotox
O=C(Nc1csc([N+](=O)[O-])c1)Nc1ccccc1Cl	13%	-2%	i	12µM*	-3%	?
COc1cccc(OCCn2cc(C(=O)c3ccco3)c3ccccc32)c1	-3%	-10%	i	18%	-1%	21µM*
CCc1cc2c(-c3ccccc3)cc(=O)oc2c2c1OCN(Cc1ccc(F)cc1)C2	.	-16%	i	.	.	i
Cc1cccc(/N=C/c2sc3ccccc3c2O)n1	-3%	-33%	i	-4%	-5%	i
O=C1N(c2ccccc2C(F)(F)F)O[C@@]1(c1ccccc1)C1CCCCC1	?	0%	i	21µM*	-4%	i
CSc1nc(N(CCO)CCO)c2sc3nc(-c4ccco4)c4c(c3c2n1)CCC4	?	-27%[11.4 µM]	i	15µM*	-10%	i
COc1ccc(C(=O)NCc2nnc(SCC(=O)Nc3ccc(F)cc3)n2-c2ccccc2)cc1	.	14%	i	.	.	i
Cn1nnnc1Sc1ncnc2scc(-c3cccc(Br)c3)c12	?	-7%	7.3µM*	?	.	18µM*
CCOC(=O)c1c(C)n(OCc2ccccc2)c2ccc3c(no[n+]3[O-])c12	6%	24%	i	-25%	-3%	?
CCCn1ccc2c(OCC(=O)Nc3ccc(F)cc3F)cccc2c1=O	.	-22%	i	.	.	i
Cc1ccc(S(=O)(=O)CCC(=O)Nc2nnc(-c3ccc(F)cc3)o2)cc1	?	2%	i	?	1%	i
CCc1ccc(NC(=O)CN2C(=O)CC(c3ccccc3)Sc3ccccc32)cc1 (configuration not stated)	.	30%	i	.	.	i
Cc1ccc(C)c(N(C(=O)c2nsc(Cl)c2Cl)C(C(=O)NC2CCCC2)c2ccc(O)cc2)c1 (configuration not stated)	17%	-8%	21µM*	11%	-4%	?
O=C(NC1CCCCC1)N1CCCC(c2nc3ccccc3[nH]2)C1 (configuration not stated)	-1%	-22%	i	-5%	.	21µM*
COc1ccc2[nH]c(C(O)C(O)c3nc4c(OC)c(OC)ccc4[nH]3)nc2c1OC (configuration not stated)	.	.	i	.	.	i
Cc1ccc(N2C(=O)CS(=O)(=O)C23C(=O)N(Cc2ccccc2F)c2ccccc23)cc1Cl (configuration not stated)	.	-18%	i	.	.	i
Cc1c(Cl)cccc1NC(=O)CSc1nc2ncccc2o1	.	15%	i	.	.	i
COc1ccccc1NC(=O)C1=C(C)Nc2nc(-c3ccco3)nn2C1c1cccc(C)c1 (configuration not stated)	.	-4%	i	.	.	i
COC(=O)C1=C(C(=O)OC)[C@]2([C@@H]3CC=CCN[C@@H](Cc4ccccc4)C(=O)N3Cc3ccccc3)C=C[C@H]1O2	-5%[9.22 µM]	-5%	i	2%	1%	i
COc1cc(/C=C(\C#N)c2nc3ccccc3o2)ccc1O	17%	10%	i	18µM*	?	i
